TDP1 cell CPT – qHTS for Inhibitors of human tyrosyl-DNA phosphodiesterase 1 (TDP1): qHTS in cells in presence of CPT; chicken DT40 Tdp1-/-;hTDP1 cells + 20 nM CPT, ATP luminescence, 48 h; Potency, µM (titrated, usually from 46.2 µM), inactives show at the highest dose activity change, negative = growth inhibition, hits mostly inhibitors; 12% of 420,000 active; AID 686979, 2013; also: potency is read from the fitted curve at half-maximal effect; % is scaled to controls: 0 for no effect and ±100 for the full control effect; nearly all actives have a fitted effect of over 55% in size
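Chicken DT40 Tdp1-/- cells complemented with human TDP1, 400 cells/well, exposed to compounds plus 20 nM camptothecin for at least 48 h at 37 C; viability read as ATP content by CellTiter-Glo luminescence.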
IL-1B inflam inh – qHTS for Inhibitors of Inflammasome Signaling: IL-1-beta AlphaLISA Primary Screen | THP-1 LPS/ATP IL-1B secretion, AlphaLISA, 16 h; hits give low values | activity change, % at 57.5 µM | 4.7% of 360,000 active | AID 743279, 2014; in the data active = activity change below about -50%; inconclusive = mostly about -30% to -49%; also: % is scaled to controls: 0 for no effect and ±100 for the full control effect
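THP-1 cells pretreated 1 hr with compounds (up to 57.5 uM final), then stimulated with LPS (250 ng/mL final) plus ATP (1.25 mM final); secreted IL-1B measured by AlphaLISA after 16 hr, decreased signal indicating inhibition.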
ASM inhibitor – Inhibitors of Secretory Acid Sphingomyelinase (S-ASM): qHTS | Sphingomyelin phosphodiesterase (Homo sapiens), P17405 | placental ASM, HMU-PC fluorogenic substrate, 60 min | Potency, µM (titrated, usually from 57.5 µM), inactives show at the top dose activity change, negative = inhibition, most hits filed as inhibitors | 0.006% of 340,000 active; also: potency is read from the fitted curve at half-maximal effect
Target sequence (P17405 47-631 limits assumed): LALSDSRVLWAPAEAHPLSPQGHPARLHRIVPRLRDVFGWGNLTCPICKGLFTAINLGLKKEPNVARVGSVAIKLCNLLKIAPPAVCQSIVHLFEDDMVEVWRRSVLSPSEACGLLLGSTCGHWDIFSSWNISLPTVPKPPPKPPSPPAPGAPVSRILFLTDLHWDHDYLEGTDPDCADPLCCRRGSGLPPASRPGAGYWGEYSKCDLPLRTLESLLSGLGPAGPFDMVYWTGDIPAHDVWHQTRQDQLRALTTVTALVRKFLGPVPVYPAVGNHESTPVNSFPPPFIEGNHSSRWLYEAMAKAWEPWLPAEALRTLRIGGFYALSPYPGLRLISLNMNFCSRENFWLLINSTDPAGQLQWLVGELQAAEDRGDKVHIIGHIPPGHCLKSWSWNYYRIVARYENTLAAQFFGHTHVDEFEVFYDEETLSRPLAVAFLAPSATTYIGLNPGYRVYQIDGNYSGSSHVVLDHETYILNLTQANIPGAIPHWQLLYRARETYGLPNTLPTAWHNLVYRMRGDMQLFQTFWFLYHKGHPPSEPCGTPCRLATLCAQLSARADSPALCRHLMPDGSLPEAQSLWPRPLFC
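Human placenta-derived ASM preincubated with compound 10 min at room temperature, then reacted with 9 uM (final) fluorogenic HMU-PC substrate for 60 min at 37 C. Stop solution raises pH to 10; fluorescence read at Ex 386/Em 447 nm.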
TGFb SMAD3 inh – qHTS for Inhibitors of TGF-b; Potency, µM (doses to about 46.1 µM), inactives show top-dose activity, negative = inhibition, most hits filed as inhibitors; 1.2% of 410,000 active; HepG2 CAGA-GFP TGF-b/SMAD3 reporter, GFP fluorescence, 18 h; TGF-beta stimulated, 500 pg/mL final; also: potency is read from the fitted curve at half-maximal effect; % is scaled to controls: 0 for no effect and ±100 for the full control effect; nearly all actives have a fitted effect of over 65% in size
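First, reporter cells (HEPG2 CAGA-GFP) rested 2 h at 37 degrees C. Next, compounds were pinned in and TGF-beta added to 500 pg/mL final. After 18 h, GFP was imaged per cell and summed per well.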
DT40 TDP1 no CPT – qHTS for Inhibitors of human tyrosyl-DNA phosphodiesterase 1 (TDP1): qHTS in cells in absence of CPT. Potency, µM (titrated, usually from 46.2 µM), without a hit: top-dose activity change, negative = growth inhibition, usual class: inhibitors. 15% of 420,000 active. DT40 Tdp1-/- hTDP1 cells, no CPT, ATP luminescence, 48 h; also: potency is read from the fitted curve at half-maximal effect; % is scaled to controls: 0 for no effect and ±100 for the full control effect; nearly all actives have a fitted effect of over 55% in size
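Chicken DT40 Tdp1-/- cells complemented with human TDP1, screened without camptothecin (DMSO vehicle only), 400 cells/well. Compounds pin-transferred, cells incubated at 37 °C for at least 48 hr. Growth read as ATP-dependent luminescence (CellTiter-Glo, 30 min at RT).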
HepG2 viability – qHTS for Inhibitors of TGF-b: Cytotox Counterscreen | AID 588856, 2011 | HepG2 CAGA-GFP viability, ATP luminescence, 18 h | 0.76% of 410,000 active | Potency, µM (top dose mostly 46.1 µM), for the others: at the top dose activity change, negative = cytotoxicity, usual class: cytotoxic; also: potency is read from the fitted curve at half-maximal effect
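HepG2 CAGA-GFP cells (1000/well, DMEM with 1% FBS) received compound, then TGF-beta at 500 pg/mL final, and were incubated 18 hours at 37 degrees C. Viability was read by CellTiter-Glo luminescence. Media-only wells were set as complete cell-killing and DMSO as no toxicity.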
Numbers without * were called inactive; ? = inconclusive; / = no result given; [ ] = remark or other dose. An excerpt weighted towards active compounds, which were near 19% of everything screened. Unless noted, calls follow the shape of the dose curve; as a rule, active = well fitted curve in the direction sought with a large enough effect; inconclusive = small, poorly fitted or top-dose-only effect, or another doubt; inactive = no such curve, though single readings can be large; an effect the other way counts as inactive or inconclusive.

SMILES	TDP1 cell CPT	IL-1B inflam inh	ASM inhibitor	TGFb SMAD3 inh	DT40 TDP1 no CPT	HepG2 viability
COc1ccc(NC(=O)CSc2nnc3n2CCCCC3)cc1OC	2%	?	/	-4%	0.21µM*	-11%
O=C1[C@H]2C(c3ccccc3)=NN(c3ccccc3)[C@H]2C(=O)N1c1ccccc1	-15%	28	399%	-24%	2%	-14%
CCCc1cc(=O)[nH]c(Nc2ccc(Cl)cc2)n1	?	-76*	-2%	?	16µM*	-35%
CCC[N+]1(CC#CCC(c2ccccc2)c2ccccc2)CCCCC1	1.5µM*	-85*	-1%	-7%	1.3µM*	-29%
CC1CCN(C(=O)Cn2c(=O)c3cccn3c3ccccc32)CC1	-9%	-24	6%	-8%	-7%	-49%
CCCCc1nc2cc(C(=O)N3CCCC(OCCC)C3)ccc2o1 (stereo not drawn)	?	42	-1%	2%	-27%	-2%
COc1ccc(S(=O)(=O)NCc2cccn2Cc2cccc(C)c2)cc1OC	?	/	/	?	?	-18%
Cc1ccc2c(c1)c1c3n2CCCN(Cc2ccccc2)C3CCC1 (stereo not drawn)	?	-7	-4%	-10%	?	-21%
CCN(C(=O)CN1C(=O)NC(c2ccccc2)(c2ccc(C)c(C)c2)C1=O)C1CCS(=O)(=O)C1 (stereo not drawn)	1%	-1	1%	-18%	?	-11%
CCOC(=O)c1cn2nc(Oc3ccc(OC)cc3)ccc2n1	?	4	0%	34%	6.5µM*	51%
COc1ccc(/C=C/C(=O)N2CCC(c3nc4ccccc4o3)CC2)cc1OC	?	/	/	-20%	16µM*	-24%
Fc1ccc(C2C3=C(Nc4ncnn42)c2ccccc2OC3c2ccncc2)cc1 (stereo not drawn)	0%	-55*	140%	?	?	-9%
COc1ccc(Cc2nc3ccccc3[nH]c2=O)cc1	-5%	39	15%	15%	7%	2%
CCOc1ccccc1C(=O)Nc1ccc2nc3c(c(Nc4ccc(OC)c(OC)c4)c2c1)CCCC3	4.1µM*	/	/	?	5.2µM*	10µM*
C=C1C(=C/C=C2\CCC[C@]3(C)[C@@H]([C@H](C)CCCC(C)C)CC[C@@H]23)C[C@@H](O)C[C@@H]1O	?	/	/	/	11µM*	/
COc1ccc(C2=NS(=O)(=O)N(C)C(C(=O)Nc3ccc(C)cc3)=C2)cc1	?	-24	-19%	-12%	21µM*	-26%
COc1ccc(CNC(=O)c2cc(C3CC3)nc3c2cnn3C(C)C)cc1OC	?	-11	-1%	-1%	-20%	-1%
COc1ccc(OC)c(CN2CCN(C(=O)CNC(=O)c3ccccc3F)CC2)c1	-25%	-2	1%	6%	-21%	3%
O=C(COc1cccc(F)c1)Nc1nc(-c2ccccn2)cs1	5.2µM*	90	/	-10%	2.6µM*	-11%
COc1ccc(NC(=O)C(c2ccncc2)n2c(=O)c(-c3ccccc3)nc3ccccc32)cc1 (stereo not drawn)	?	-56*	/	/	?	/
COc1cccc(CN2CCC3(CCC(CNC(=O)c4ccccc4)O3)CC2)c1 (stereo not drawn)	-6%[9.04 µM]	/	/	/	4%	/
OCC1CCCN(c2nc3cc4c(cc3cc2CNCc2cccc(C(F)(F)F)c2)OCO4)C1 (stereo not drawn)	-4%[9.04 µM]	/	/	/	-17%	/
S=c1[nH]cnc2sc(-c3ccccc3)cc12	-20%	-1	-1%	-2%	?	3%
O=S(=O)(NC1CCN(Cc2ccccc2)CC1)c1cccc2cccnc12	?	-2	0%	-4%	18µM*	-30%
Cc1cc(N2CCOCC2)c2c(N)c(Br)cc(C)c2n1	?	?	12%	0%	3.3µM*	-1%
SMILES	TDP1 cell CPT	IL-1B inflam inh	ASM inhibitor	TGFb SMAD3 inh	DT40 TDP1 no CPT	HepG2 viability
Cc1noc(C)c1COc1ccc(CC(=O)NCc2ccccc2)cc1	0.65µM*	125	4%	?	0.52µM*	-31%
COc1ccc(C(=O)NCCn2cc(SCC(=O)Nc3ccc4c(c3)OCCO4)c3ccccc32)cc1	?	/	/	?	21µM*	0%
COc1ccc(/C=C/C(=O)N2CCN(c3ccccn3)CC2)cc1	-27%	-19	-2%	-2%	-19%	-22%
C/C(=N\NC(=O)C(=O)Nc1cccc(Cl)c1C)c1ccncc1	21µM*	1	-1%	3%	15µM*	-22%
Cc1noc(C)c1-c1cc(N(C)C)ncn1	?	/	/	/	23µM*	/
COc1ccc(Nc2nc(N)nc(CSC(=S)N3CCN(C)CC3)n2)cc1	-14%	-11	3%	1%	?	-24%
OC1CCC(NC(=S)Nc2ccc(SC(F)F)cc2)CC1 (stereo not drawn)	?	-15	4%	3%	?	1%
COCCOc1nc2c(c(=O)n(C)c(=O)n2C)n1Cc1cccc(OC)c1	8.2µM*	-17	-3%	3%	7.3µM*	-3%
O=C(C1=C[C@H](c2ccc(C(F)(F)F)cc2)C[C@H](OCc2ccc(CO)cc2)O1)N1CCN(Cc2ccc3c(c2)OCO3)CC1	?	/	-11%	?	?	-22%
Cc1cc(C)cc(N(CC(=O)Nc2ccccc2-c2ccccc2)S(=O)(=O)c2ccccc2)c1	-28%	11	6%	-30%	?	33%
CCOC(=O)[C@]12CCC=C1N(Cc1ccco1)C(=O)[C@H](CC(=O)NCc1cccs1)C2	-9%	7	/	/	-5%	/
Cc1cc(C)cc(Cn2cc(CN3CC(N4CCN(CCN(C)C)CC4)CS3(=O)=O)nn2)c1 (stereo not drawn)	-1%	40	/	/	-13%	/
O=S1(=O)CC(N2CCN(CC3CC3)CC2)CN1Cc1cn(Cc2ccccc2C(F)(F)F)nn1 (stereo not drawn)	-3%	8	/	6%	-12%	-11%
Cc1ncc(CO)c2c1Oc1nc(-c3ccc(Cl)cc3)nc(SCC(=O)N3CCCCC3)c1C2	?	/	/	0%	16µM*	1%
O=C(c1ccccc1)N1CCCCC(Cl)C1=O (stereo not drawn)	3%	6	0%	-21%	-10%	-4%
